# Gli-Sufu block – Gli-Sufu pathway antagonism; Sufu-KO-LIGHT fibroblasts, Gli luciferase reporter luminescence; inhibition, % at 5 µM; AID 588413; 340,000 tested, 0.74% active;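 active = inhibition above about 55%, limit read from the data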
# Jurkat NFkB inh – lowers PMA/ionomycin-induced NF-kB signal in Jurkat cells; PMA/ionomycin-induced NF-kB luciferase reporter, luminescence; inhibition, % at 4 µM; 330,000 tested, 0.53% active; AID 435003; in the data active = inhibition above about 50%
# KLF5 inhibitor – suppresses KLF5 promoter-driven expression; DLD-1 KLF5 promoter-luciferase reporter, luminescence; inhibition, % at 5 µM; 290,000 tested, 0.23% active; AID 1700;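 active = inhibition above a per-plate limit of that plate's mean compound inhibition plus 3 SD, cut at about 60% in these data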;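 also: higher means less KLF5 promoter-driven luciferase light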
# aSyn 5UTR inh – 5' untranslated region of α-synuclein, MLPCN primary screen | alpha-synuclein 5'UTR reporter, inhibitor activity | inhibition, % (tested at 7.5 µM) | 300,000 tested, 0.82% active; in the data active = inhibition above about 60%;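 also: H4 neuroglioblastoma cells stably carrying SNCA 5'UTR luciferase fusion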
# 697 NFkB inh – inhibitors of the PMA/ionomycin-induced NF-kB reporter in 697 B cells; 697 B-cell NF-kB luciferase reporter, 16 h; AID 435022; 330,000 tested, 0.33% active; inhibition, % at 4 µM; in the data active = inhibition above about 35%
# Mdm2 MdmX PPI – disrupts the human Mdm2-MdmX interaction. SaOS-2 split-luciferase Mdm2/MdmX complementation, luminescence. 330,000 tested, 3% active. inhibition, % at 8 µM;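 active = inhibition of at least 50% at 8 µM in the primary screen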
# Target sequence (O15151 whole entry, looked up): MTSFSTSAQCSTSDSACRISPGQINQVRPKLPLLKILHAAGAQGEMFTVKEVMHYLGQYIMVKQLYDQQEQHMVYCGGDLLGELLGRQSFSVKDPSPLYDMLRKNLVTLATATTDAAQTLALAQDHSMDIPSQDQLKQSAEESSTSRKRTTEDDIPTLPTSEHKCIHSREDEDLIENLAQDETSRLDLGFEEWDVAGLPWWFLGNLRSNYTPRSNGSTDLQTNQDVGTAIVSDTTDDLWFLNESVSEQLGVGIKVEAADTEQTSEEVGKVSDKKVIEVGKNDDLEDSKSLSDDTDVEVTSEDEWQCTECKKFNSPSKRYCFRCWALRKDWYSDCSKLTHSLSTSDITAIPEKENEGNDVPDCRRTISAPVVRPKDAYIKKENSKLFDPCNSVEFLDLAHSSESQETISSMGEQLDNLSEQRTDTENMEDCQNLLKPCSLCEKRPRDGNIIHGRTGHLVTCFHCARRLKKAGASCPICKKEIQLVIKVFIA
# Target sequence (Q00987 whole entry, looked up): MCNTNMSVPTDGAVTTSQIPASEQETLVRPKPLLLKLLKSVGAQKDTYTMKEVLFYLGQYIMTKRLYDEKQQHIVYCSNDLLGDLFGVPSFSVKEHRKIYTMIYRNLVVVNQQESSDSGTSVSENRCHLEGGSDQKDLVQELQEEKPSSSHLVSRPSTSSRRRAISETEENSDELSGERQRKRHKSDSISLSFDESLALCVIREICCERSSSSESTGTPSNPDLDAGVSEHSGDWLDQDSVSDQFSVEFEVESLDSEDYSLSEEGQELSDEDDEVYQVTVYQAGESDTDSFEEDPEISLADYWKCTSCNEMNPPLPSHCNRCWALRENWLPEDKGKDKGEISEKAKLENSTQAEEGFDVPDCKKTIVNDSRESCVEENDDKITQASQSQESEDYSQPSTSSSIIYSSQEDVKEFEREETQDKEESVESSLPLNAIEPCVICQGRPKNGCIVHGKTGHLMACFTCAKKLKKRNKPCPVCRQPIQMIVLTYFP
# KLF5 inh confirm – confirmation of KLF5 inhibitors | inhibition, % at 4 µM | DLD-1 KLF5 promoter firefly luciferase reporter, luminescence | 610 tested, 79% active | AID 1834 | shares compounds with KLF5 inhibitor;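 active = inhibition above a set limit taken from the earlier primary screen, cut at about 63% in these data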
# IEC-6 tox trip – kills rat IEC-6 cells in KLF5 counter-screen | 610 tested, 56% active | IEC-6 rat intestinal cells, viability luminescence | AID 1905 | inhibition, % at 4 µM | shares compounds with KLF5 inhibitor; in the data active = inhibition above about 23%;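 also: cells exposed to compounds for 48 hours before viability read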
# Numbers stand for hits; . = inactive; / = no result shown. Shown are actives, neighbours in structure and some others; about 4.1% of the full set was active somewhere.
SMILES,Gli-Sufu block,Jurkat NFkB inh,KLF5 inhibitor,aSyn 5UTR inh,697 NFkB inh,Mdm2 MdmX PPI,KLF5 inh confirm,IEC-6 tox trip
COc1cccc(C(=O)Nc2sc3c(c2C#N)CCN(C(C)=O)C3)c1,.,.,74,.,.,.,79,56
O=C(NC(O)C(=O)c1ccccc1)c1ccccn1 (stereo not given),.,.,.,.,.,.,/,/
CC(NC(=O)c1cc2c(s1)CS(=O)(=O)C2)c1ccccc1 (stereo not given),.,.,.,.,.,.,/,/
CC(=O)OC1[C@H](Oc2c(O)c(C)c3c4c2[C@@H](C)CC[C@@H]4[C@@H](C)C[C@@H]3C=C(C)C)OC[C@@H](O)[C@@H]1O (stereo not given in full),.,.,/,/,.,.,/,/
Cc1ccc(S(=O)(=O)Nc2cc(Cl)c(O)c3ncccc23)cc1,69,.,68,77,.,.,79,.
CC[n+]1c(/C=C2\Sc3ccccc3N2C)ccc2cccc(C)c21,87,/,68,116,/,/,115,55
CCOc1cc(Br)cc(/C=N/NC(=O)c2cccnc2)c1O,.,.,100,.,.,.,94,.
Cc1ccc(C)c(C(=O)CCC(=O)Nc2ccc(N3CCN(C)CC3)cc2C)c1,.,.,/,/,.,.,/,/
CCOC(=O)c1cc(-c2ccccc2)nc2c(O)cccc12,.,/,/,/,/,/,/,/
CCC1(c2ccc(F)cc2)NC(=O)N(CC(=O)NC2CCCC(C)C2C)C1=O (stereo not given),.,.,/,/,.,.,/,/
Nc1ncnc2c1ncn2[C@H]1C[C@H](O)[C@@H](COP(=O)(O)O)O1,.,.,75,.,.,.,.,.
COc1cc2c(cc1OC)C(C)N(C(=O)Nc1cc(C)cc(C)c1)CC2 (stereo not given),.,.,63,.,.,.,80,55
COc1ccccc1NC(=O)C1CCCN(S(=O)(=O)c2c(C)noc2C)C1 (stereo not given),.,.,.,.,.,.,/,/
Cc1cc(C)n2nc(C(=O)Nc3cccc(S(=O)(=O)N(C)c4ccccc4)c3)nc2n1,.,.,.,.,.,.,/,/
O=C1C(Nc2ccccc2)=C(N2CCCCC2)C(=O)c2ccccc21,.,.,64,.,.,.,73,.
O=C(N/N=C/c1cccc(Oc2ccccc2)c1)c1ccccc1F,/,.,64,.,.,.,66,.
Cc1ccc(N(C(=O)CNC(=O)c2ccco2)C(C(=O)NC2CCCCC2)c2ccncc2)c(C)c1 (stereo not given),.,.,.,.,.,.,/,/
Cc1nc(-c2ccc(C(=O)Nc3ccccc3F)cc2)cs1,.,.,71,92,.,.,.,.
CC(C)(C)c1ccc(/C=C/C(=O)Nc2cccnc2)cc1,.,.,.,.,.,.,/,/
CCOc1cc(C2c3c(n[nH]c3C)C(=O)N2c2ccc(Br)cc2)ccc1O (stereo not given),.,.,.,.,.,.,/,/
CCOc1ccc(C(=O)c2cc([N+](=O)[O-])ccc2N2CCOCC2)cc1,.,/,89,79,/,/,95,86
CCCc1ccc(S(=O)(=O)NCc2nnc(SC)n2C)cc1,.,.,.,.,.,.,/,/
CCc1ccc(Oc2ncnc(N)c2[N+](=O)[O-])cc1,.,.,.,.,.,.,/,/
O=C(CCN1C(=O)/C(=C/c2cccs2)SC1=S)Nc1ccc(O)cc1,.,.,.,.,.,.,/,/
CCC(=O)Nc1ccc2c(c1)C(=O)N(C)C2=O,.,.,.,.,.,.,/,/
SMILES,Gli-Sufu block,Jurkat NFkB inh,KLF5 inhibitor,aSyn 5UTR inh,697 NFkB inh,Mdm2 MdmX PPI,KLF5 inh confirm,IEC-6 tox trip
N#CC1(NC(=O)CSc2nnc(-c3ccccc3F)o2)CCCCC1,.,.,/,.,.,.,/,/
Cc1cc(NCc2ccccn2)n2nc(C)c(-c3ccccc3)c2n1,.,.,67,/,.,.,.,.
COc1ccc(S(=O)(=O)N2c3ccccc3OCC2C)cc1 (stereo not given),.,.,84,.,.,.,79,59
O=C(NCc1ccco1)c1c(F)cccc1Cl,.,.,.,.,.,.,/,/
Cc1nc2ccc(NC(=O)c3ccc(Cl)nc3)cc2s1,.,.,.,.,.,.,/,/
COC(=O)c1cc(C(=O)N2CCN(c3cccc(Cl)c3)CC2)cc([N+](=O)[O-])c1,.,.,70,.,.,.,76,56
CC(=O)Nc1cccc(Oc2ncnc3scc(-c4ccccc4)c23)c1,.,.,.,.,.,.,/,/
O=C(OCC(=O)N1CCOCC1)c1cc(F)c(F)cc1Cl,.,.,.,.,.,.,/,/
